Compounds with a hit are over-represented: about 11% of the library has one in this group of screens.
USP17 block = inhibitors of human USP17 deubiquitinase; AID 1645855; A8MUK1; purified USP17, Ub-rhodamine cleavage fluorescence, 3 h; inhibition, % at 50 µM; 47,000 tested, 6.5% active
USP28 inh = human USP28 deubiquitinase inhibition; Q96RU2; purified USP28, Ub-rhodamine cleavage fluorescence, 30 min; inhibition, % at 25 µM; 47,000 tested, 3% active; AID 1645857
Target sequence (Q96RU2 whole entry, looked up): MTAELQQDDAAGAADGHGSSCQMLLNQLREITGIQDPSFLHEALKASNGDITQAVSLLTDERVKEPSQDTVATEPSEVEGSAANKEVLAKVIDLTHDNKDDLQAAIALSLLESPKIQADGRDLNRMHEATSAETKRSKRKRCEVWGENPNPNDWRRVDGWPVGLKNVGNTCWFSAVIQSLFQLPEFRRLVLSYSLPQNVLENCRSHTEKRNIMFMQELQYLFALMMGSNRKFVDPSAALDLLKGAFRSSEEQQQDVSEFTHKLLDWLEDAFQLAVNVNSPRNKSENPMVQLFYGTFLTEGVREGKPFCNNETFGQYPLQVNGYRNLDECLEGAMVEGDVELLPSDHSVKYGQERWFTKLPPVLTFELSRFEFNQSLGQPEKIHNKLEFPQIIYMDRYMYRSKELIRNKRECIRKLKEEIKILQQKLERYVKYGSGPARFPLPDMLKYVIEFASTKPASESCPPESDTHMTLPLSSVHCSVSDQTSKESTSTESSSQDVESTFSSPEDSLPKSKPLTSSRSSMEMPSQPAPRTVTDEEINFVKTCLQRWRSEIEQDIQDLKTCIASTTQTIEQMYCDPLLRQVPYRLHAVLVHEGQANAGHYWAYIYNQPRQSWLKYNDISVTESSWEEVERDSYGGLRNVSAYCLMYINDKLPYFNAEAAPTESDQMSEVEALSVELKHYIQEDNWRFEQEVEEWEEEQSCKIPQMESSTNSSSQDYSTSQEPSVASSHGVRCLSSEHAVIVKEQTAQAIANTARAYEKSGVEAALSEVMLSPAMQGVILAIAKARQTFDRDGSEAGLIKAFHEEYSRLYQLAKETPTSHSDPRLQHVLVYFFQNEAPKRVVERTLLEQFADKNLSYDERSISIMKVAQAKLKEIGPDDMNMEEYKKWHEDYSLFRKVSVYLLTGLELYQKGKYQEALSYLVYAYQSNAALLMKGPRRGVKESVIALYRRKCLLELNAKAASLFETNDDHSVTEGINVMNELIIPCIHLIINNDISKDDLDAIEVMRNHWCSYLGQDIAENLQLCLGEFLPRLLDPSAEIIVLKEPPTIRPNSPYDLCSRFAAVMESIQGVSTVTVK
USP30 block = human USP30 deubiquitinase inhibition. purified USP30, Ub-rhodamine cleavage fluorescence. inhibition, % at 25 µM. AID 1645860. Q70CQ3. 47,000 tested, 5.3% active
* hit, by the source's call; i = inactive; nt = no result shown. Cut-off read from the data, not from the text of the source: active = inhibition above about 30%; inactive = the rest.

SMILES | USP17 block | USP28 inh | USP30 block
Cc1cccc(CNC(=O)CN2C(=O)c3cccnc3Sc3ccccc32)c1 | -1.0 | -5.5 | -28.5
CC1CCCN(C(=O)c2cn(-c3cc(N4CCCCC4)ncn3)cn2)C1 (centres undefined) | 5.6 | 13.2 | 8.4
O=C(Nc1ccc(N2CCN(Cc3ccc(F)cc3)C2=O)nc1)c1ccc2c(c1)OCO2 | 23.6 | -4.8 | -18.9
Cc1cc2cc(CCNC(=O)/C=C\c3ccccc3)c(=O)[nH]c2cc1C | 18.0 | -7.7 | -10.5
COc1cc(C(=O)Nc2cc(-c3ccc(F)c(F)c3)no2)cc(OC)c1OC | -8.9 | -14.7 | -22.0
COc1cccc(C(=O)Nc2ccc(N3CCN(C4CCCC4)C3=O)nc2)c1 | -4.8 | 4.3 | -24.7
Cc1cccc(NC(=O)[C@@H]2CCCN2C2=NS(=O)(=O)c3ccccc32)c1C | 34.8* | 0.0 | 31.6*
CCOc1ccc2cc3c(nc2c1)OC(=O)N(Cc1ccc(C)o1)C3 | 21.1 | 12.8 | 52.9*
COc1ccc(C2C3=C(CC(c4ccco4)CC3=O)Nc3ccccc3N2C(C)=O)cc1 (centres undefined) | 37.8* | -1.0 | -53.0
Cc1cc(-c2noc(-c3cccnc3)n2)c2ccccc2n1 | 39.7* | 0.0 | 0.0
CCn1ccc(C(=O)N2CCC(Oc3cc(N4CCCC4)ncn3)C2)n1 (centres undefined) | -2.5 | -9.4 | 10.5
O=C(CCc1ccccc1)N(CC1CCCO1)c1nc2ccccc2s1 (centres undefined) | 21.0 | 21.9 | 55.8*
Cc1nc2c(nnn2C[C@@H]2CCCN(C(=O)c3cccc(F)c3)C2)c(=O)[nH]1 | -1.0 | -7.3 | -0.1
COc1cccc(CC2(Cc3cccc(OC)c3)C(=O)N(Cc3ccccn3)C(=O)c3ccccc32)c1 | 21.3 | 7.9 | 35.9*
Cc1ccnc(SCc2cc(=O)n3[nH]c(C)c(-c4ccccc4)c3n2)n1 | -15.1 | -4.4 | 10.2
CCOC(=O)c1nc(-c2cccc3[nH]ccc23)no1 | 3.6 | 10.5 | 17.1
O=C(C[n+]1cc(-c2ccc(F)cc2)n2c1CCC2)c1cccs1 | 0.0 | 0.5 | 8.5
O=C(Nc1cccc(CO)c1)c1ccc(COc2ccc(Cl)cc2)cc1 | 13.5 | 18.8 | 20.6
COC(=O)c1ccc(C(=O)OC)c(NC(=O)c2nn(-c3ccccc3)c(=O)cc2OC)c1 | 36.8* | 2.2 | 14.2
Cc1c(C(=O)NCc2ccccc2)nnn1-c1cccc2c1CCN(Cc1ccncc1)C2 | 24.0 | 0.9 | -1.0
COc1cccc(-c2cc(=O)[nH]c(Nc3nc(C)c4ccccc4n3)n2)c1 | 20.4 | 12.2 | 58.0*
CCc1ccc(-n2c(=O)c3ccccc3n(CC(=O)NC3CCCC3)c2=O)cc1 | 62.4* | 31.1* | 51.6*
CCS(=O)(=O)N1CCCc2cc(C(=O)Nc3ccccc3OC)ccc21 | 16.9 | 9.4 | 12.7
O=C(Nc1ccc2ccccc2n1)c1ccccc1Cl | 19.9 | 19.9 | 17.0
C=C(C/C=C/C=C/CC/C=C/CN(C)C(=O)/C=C(\C)OC)c1nc(CC(C)C2OC(=O)c3c(ccc(C)c3O)C2O)co1 (centres undefined) | 9.2 | -22.6 | -141.3
SMILES | USP17 block | USP28 inh | USP30 block
CCOc1ccc(C(CC(=O)Nc2cc(C)ccn2)N2Cc3ccccc3C2=O)cc1OC (centres undefined) | 44.1* | 4.8 | 34.0*
CC(=O)c1ccc(N(C(=O)c2ccc(Cl)cc2)c2nc3ccccc3s2)cc1 | -39.2 | -3.6 | -16.1
O=C(c1ccc2cc[nH]c2c1)N1CCC2(CC1)N=C(c1ccccc1)NO2 | 33.9* | -3.4 | -41.9
CC(C)CCNC(=O)c1cnn2c(C(F)(F)F)cc(-c3ccccc3)nc12 | -1.1 | -8.6 | -2.7
O=C(COc1cccc(N2CCCC2=O)c1)Nc1ccc2c(c1)OCCO2 | -3.1 | 36.4* | -14.0
COc1ccc(NC(=O)OC(CN2CCN(c3ccccc3)CC2)C(F)(F)F)cc1 (centres undefined) | 17.9 | 8.6 | 24.8
COc1ccc(-n2c(=O)c3ccc(C(=O)NCCc4ccccc4)cc3n(CC(=O)NCc3ccco3)c2=O)cc1 | 59.8* | 14.7 | -11.7
Cc1nc(N2CCCC2)ncc1-c1cc(=O)[nH]c(N2CCN(Cc3ccccc3)CC2)n1 | 5.7 | 11.0 | 13.6
CCOC(=O)c1ccc(NC(=O)COc2cccc3c2CCN(Cc2cccnc2)C3=O)cc1 | 4.3 | 31.8* | 3.7
CC(=O)c1ccc(N(C(=O)c2cnccn2)C(C(=O)NC2CCCCC2)c2ccc(F)cc2)cc1 (centres undefined) | -6.7 | -13.1 | -21.6
CC(C)(C)CC(=O)N1CCc2cc(-c3csc(NC(=O)CN4CCc5ccccc5C4)n3)ccc21 | -8.0 | -13.5 | -67.9
Cc1ccc(Cl)cc1NC(=O)c1ccc(N(C)C)cc1 | 15.4 | -10.9 | 11.2
O=C(O)c1ccccc1C(=O)Nc1ccc(SC(C(=O)Nc2ccccc2F)c2ccccc2)cc1 (centres undefined) | -3.2 | 3.5 | 18.9
Cc1cc(C)n2nc(C(=O)NCc3ccc(Cl)cc3)nc2n1 | 1.5 | -7.1 | 17.6
CC(=O)NC[C@H]1C[C@]2(C)[C@@H](CCCC[C@]2(C)O)N1C(=O)c1cc(C(C)C)[nH]n1 | 8.9 | 10.9 | 20.3
CCn1cnc2c(-c3ccccc3)cn(CC(=O)Nc3cccc(C(C)=O)c3)c2c1=O | 8.1 | -18.3 | -34.0
CCOC(=O)N1CCN(C(=O)c2ccc(CNS(=O)(=O)c3ccc(NC(C)=O)cc3)cc2)CC1 | 17.4 | 10.0 | 22.8
CCC(=O)N(C1CCOCC1)C1CCN(S(=O)(=O)c2ccc(C)cc2C)CC1 | -12.2 | -11.4 | -3.5
CCC(=O)N1CCCc2ccc(NC(=O)c3ccccc3OC)cc21 | -8.4 | 11.4 | 8.6
O=C(CCCCn1c(=O)c2ccccc2n(CC(=O)Nc2ccc3c(c2)OCCO3)c1=O)NCc1ccco1 | 15.6 | 14.4 | 26.9
CC1=C(c2ccc(C(C)C)cc2)S(=O)(=O)N(CC(=O)Nc2ccccc2C)C1=O | 22.3 | 39.2* | 32.1*
Cc1ccc2nc3c(cc2c1)CN(Cc1ccco1)C(=O)O3 | 17.6 | -2.5 | 2.1
CCN1CCN(c2ccc(NC(=O)c3ccc(OC)cc3)cn2)C1=O | 21.9 | 45.2* | 8.5
O=C(c1cn(-c2cccc(F)c2)nn1)N1CCc2ccccc2C1 | 55.1* | 1.0 | 11.3
COc1ccccc1CNC(=O)c1ccc(CSc2nc3ccncc3n2Cc2ccccc2)cc1 | 40.4* | 30.6* | 55.7*
SMILES | USP17 block | USP28 inh | USP30 block
Cc1ccc(N(CC(=O)NCc2ccncc2)S(=O)(=O)c2ccccc2)c(C)c1 | 0.6 | 7.8 | 9.8
CN1C(=O)c2cccnc2Sc2cc(NC(=O)Cc3ccc(F)cc3)ccc21 | -6.0 | -16.5 | -50.5
Cc1onc(C(C)C)c1C(=O)N1CCCCC1c1ccn2nccc2n1 (centres undefined) | 0.0 | 1.8 | 4.7
C1CNCC(CCc2nc(N3CCCC3)nc3c2CNCC3)C1 (centres undefined) | -8.4 | 31.0* | 25.1
CCc1nc(SCC(=O)Nc2cc(C)ccc2OC)c2oc3ccccc3c2n1 | 40.6* | 3.3 | 42.4*
COc1ccc(Nc2ncnc3c2nnn3C)c(OC)c1 | nt | -7.8 | -12.2
COc1ccc(CC(NC(C)=O)C(=O)NC2CCN(c3c(Cc4ccccc4)c(C)nc4ncnn34)CC2)cc1OC (centres undefined) | 47.3* | 16.4 | 70.8*
O=C(c1ccccc1F)N1CCN(c2nc(-c3ccc(Cl)cc3)no2)CC1 | -6.3 | 8.5 | 43.9*
O=C(NCc1noc(Cc2ccccc2)n1)c1ccc(-c2noc(C3CC3)n2)cc1 | 8.8 | 13.1 | 16.9
Cc1ccc(C(=O)N2CCc3cc(-c4csc(NC(=O)CN(C)C5CCCCC5)n4)ccc32)cc1 | 23.2 | 12.0 | -15.2
COc1ccccc1N1CCN(C(=O)CC(c2ccccc2)c2ccccc2)CC1 | -9.0 | 1.5 | 0.3
CC1CCC2(C(=O)O)CCC3(C)C(=CCC4C5(C)CCC(O)C(C)(C)C5CCC43C)C2C1C (mixture of isomers) | 22.5 | 16.4 | 40.2*
Cc1ccc(C(C(=O)NC2CCCC2)N(Cc2ccccc2Cl)C(=O)c2ccco2)cc1 (centres undefined) | -14.4 | 3.4 | 20.5
O=C(Cn1c(=O)[nH]c2ccccc2c1=O)NC1CC1 | 0.2 | 6.8 | 6.7
CC(=O)NC(Cc1ccccc1)c1ccc2c(c1)OCCO2 (centres undefined) | 6.2 | 8.0 | 8.4
